Compound activity: PubChem BioAssay, National Center for Advancing Translational Sciences (NCATS)
Menin MLL FP FL = menin-MLL binding inhibition, fluorescein peptide. Fluorescence polarization, fluorescein-MLL peptide displacement from menin. 290,000 tested, under 10 active. AID 1766. FP activity change, % at 61.4 µM; active means well fitted curve in the direction sought with a large enough effect in the polarisation, not every such curve was filed as active; inconclusive means small, poorly fitted or top-dose-only effect, or effect the other way, or a change in a side signal; inactive means no such curve, though single readings can be large or run the other way; the % refers to the polarisation; further: % of control where 0% means no effect
p53 reactivation = mutant p53 re-activation in reporter cells. Potency, µM (top dose mostly 92.2 µM), for the others: at the top dose activity change, positive = activation, hits mostly activators. H1299 p53-A138V BP100-luciferase reporter, luminescence, 24 h. AID 504706. 320,000 tested, 0.063% active; further: potency means the concentration at half of the fitted maximal effect; % of control where 0% means no effect; nearly all actives have a fitted effect of over 45% in size
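H1299 (p53-null), stable ts p53-A138V + BP100-Luc; 1000 cells/well, Opti-MEM/10% FBS; cpd 4 pt, 1:5; 24 h, 37 deg C, 5% CO2; detection reagent 10 min RT; luminescence.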
CXXC DNA block = MLL CXXC-DNA interaction inhibition; AID 2662; Potency, µM (titrated, usually from 115 µM), without a hit: at the top dose activity change, negative = inhibition, usual class: inhibitors; MLL-CXXC / FITC-HOXA9 DNA fluorescence polarization; 290,000 tested, 0.037% active; Q03164; active means well fitted inhibition curve with a large enough effect in the polarisation, with a control signal flat, not every such curve was filed as active; inconclusive means small, poorly fitted or top-dose-only effect, or effect the other way, or a change in a side signal; inactive means no such curve, though single readings can be large or run the other way; the % refers to the polarisation; further: potency means the concentration at half of the fitted maximal effect
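Fluorescence polarization: 7 uM MLL-CXXC (stock) preincubated 5 min with compounds, then 50 nM fluorescein-HOX-A9 DNA (stock) added; 30 min ambient. Buffer 50 mM Tris-HCl pH 7.5, 50 mM NaCl, 1 mM DTT, 0.05% BSA.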
Menin-MLL TR inh = inhibitors of human menin-MLL interaction, mutant MLL peptide. Potency, µM (top dose mostly 61.6 µM), for the others: at the highest dose FP activity change, negative = inhibition, most hits filed as inhibitors. Menin + Texas Red MLL mutant peptide, fluorescence polarization. O00255. 270,000 tested, 0.23% active; active means well fitted inhibition curve with a large enough effect in the polarisation, with a control signal flat, not every such curve was filed as active; inconclusive means small, poorly fitted or top-dose-only effect, or effect the other way, or a change in a side signal; inactive means no such curve, though single readings can be large or run the other way; the % refers to the polarisation; further: potency means the concentration at half of the fitted maximal effect; % of control where 0% means no effect
ClpP mod = qHTS Assay for Activators of ClpP | 340,000 tested, 1.9% active | Potency, µM (series often up to 57.5 µM), for inactives: top-dose activity change, negative = active | purified B. subtilis ClpP, FRET peptide cleavage, 20 min | AID 651965, 2013; active means well fitted falling curve with a large enough effect; inconclusive means small, poorly fitted or top-dose-only effect; inactive means no such curve, though single readings can be large or run the other way; further: potency means the concentration at half of the fitted maximal effect; the source files actives as falling curves though it sought activators and does not explain the sign; nearly all actives have a fitted effect of over 65% in size
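ClpP 10 microg/mL final, pH 8 Tris/KCl buffer with BSA, glycerol, Tween-20; compound pinned in; FRET-FV substrate; RT 20 min; Ex320/Em430; ΔFRET vs ADEP 5.8 microM, DMSO, no enzyme.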
MLL CXXC Fl = MLL CXXC-DNA interaction inhibition, fluorescein FP. MLL CXXC-DNA binding, fluorescein FP. shares compounds with CXXC DNA block. Potency, µM (highest dose often 345 µM), for inactives: top-dose activity change, negative = inhibition, hits mostly inhibitors. 200 tested, 70% active. AID 624160; further: potency means the concentration at half of the fitted maximal effect; nearly all actives have a fitted effect of over 80% in size
MLL CXXC TxRed = inhibitors of human MLL CXXC domain-DNA interaction, Texas Red format | shares compounds with CXXC DNA block | AID 624161 | 200 tested, 40% active | Potency, µM (doses to about 345 µM), inactives show at the top dose activity change, negative = inhibition, most hits filed as inhibitors | MLL CXXC-DNA binding, Texas Red fluorescence polarization; further: potency means the concentration at half of the fitted maximal effect; on the % scale 0 is the no-effect control and ±100 the full control effect; nearly all actives have a fitted effect of over 75% in size
MLL CXXC TRF = inhibitors of human MLL CXXC domain-DNA interaction, HTRF format | shares compounds with CXXC DNA block | MLL CXXC-DNA binding, HTRF, biochemical | Potency, µM (titrated, usually from 172 µM), without a hit: at the top dose activity change, negative = inhibition, usual class: inhibitors | 210 tested, 30% active | AID 624162; further: on the % scale 0 is the no-effect control and ±100 the full control effect; nearly all actives have a fitted effect of over 80% in size
ClpP validation = inhibits B. subtilis ClpP protease, hit validation; shares compounds with ClpP mod; purified B. subtilis ClpP, FRET-FV substrate cleavage, 20 min; Potency, µM (titrated, usually from 57.5 µM), inactives show at the top dose activity change, negative = inhibition, actives largely listed as inhibitors; 470 tested, 40% active; further: potency means the concentration at half of the fitted maximal effect; on the % scale 0 is the no-effect control and ±100 the full control effect; nearly all actives have a fitted effect of over 70% in size
* = called active by the depositor; ? = inconclusive; / = no result given. The entries come from a sample that favours hits as a whole. Unless noted, the call rests on the fitted dose curve; in most records, active means well fitted curve in the direction sought with a large enough effect; inconclusive means small, poorly fitted or top-dose-only effect, or another doubt; inactive means no such curve, though single readings can be large; an effect the other way counts as inactive or inconclusive.

SMILES	Menin MLL FP FL	p53 reactivation	CXXC DNA block	Menin-MLL TR inh	ClpP mod	MLL CXXC Fl	MLL CXXC TxRed	MLL CXXC TRF	others
CCCCCNC(=O)C(c1cccc2ccccc12)n1c(=O)c(-c2cc3ccccc3[nH]2)nc2ccccc21 (stereo not given)	/	/	/	/	38.2%	/	/	/	ClpP validation=6.9%
CCNc1nc(C#N)nc(Nc2ccccc2)n1	/	/	/	/	-2.2%	/	/	/
Nc1ccc(/C=C/c2ccnc3ccccc23)c(N)c1	/	/	/	/	-1.3%	/	/	/
COc1ccc(C2OC34CCCCC3C(C#N)(C#N)C2(C#N)C(=N)O4)cc1 (stereo not given)	?	-3.9%	28.2µM*	?	11.2µM*	142µM*	113µM*	-3.1%
CCCCC1OC2(C)OC(=N)C1(C#N)C(C#N)(C#N)C2c1ccccc1 (stereo not given)	?	-11.8%	22.4µM*	-26.8%	31.6µM*	28.3µM*	?	-5.3%
COc1ccc(NC(=O)c2nc[nH]c2C(=O)Nc2ccccc2C)cc1	-2.2	2.4%	?	-0.4%	71.8%	/	/	/	ClpP validation=-11.6%
COc1ccc(/C=C/C(=O)NCc2cccnc2)cc1	1.3	7.7%	-2.8%	-4.2%	-4.9%	/	/	/
CCN(CC(=O)Nc1c(F)cccc1F)C(=O)c1ccc(C2SCCS2)cc1	/	0.6%	/	/	73.6%	/	/	/	ClpP validation=-0.5%
c1cncc(C2Nc3ccccc3-c3nc4ccccc4n32)c1 (stereo not given)	0.2	15.0%	-0.4%	9.2%	3.16µM*	/	/	/	ClpP validation=27.3µM*
CCOC(=O)COc1ccc(/C=C2/C(=O)NN(c3ccc(F)cc3)C2=O)cc1OC	4.1	-5.1%	?	11.1%	-3.3%	?	?	17.9%
O=C(NC1CCCCC1)C(c1cccc2ccccc12)n1c(=O)c(-c2cc3ccccc3[nH]2)nc2ccccc21 (stereo not given)	/	/	/	/	41.0%	/	/	/	ClpP validation=5.8%
CCN(Cc1nc(-c2cccc(C)c2)no1)C(=O)c1ccc2c(c1)OCO2	-19.8	-2.1%	-2.4%	?	8.91µM*	/	/	/	ClpP validation=-1.2%
CCN1CCN(c2nc3c(C)cccn3c(=O)c2/C=C(\C#N)C(=O)NCCOC)CC1	-5.4	-2.2%	31.6µM*	-1.7%	3.6%	8.4%	5.1%	41.7%
COc1ccccc1-c1nnc(N)s1	7.1	-4.3%	-5.0%	8.3%	/	/	/	/
Cc1ccc(C)c(N(CC(=O)Nc2ccc(-c3nc4ccc(C)cc4s3)cc2)S(C)(=O)=O)c1	8.0	6.1%	10.6%	-16.6%	10µM*	/	/	/	ClpP validation=30.6µM*
CCCCCc1cc(=O)oc2c(C(CCN3CCCC3)c3ccc(N(C)C)cc3)c(OC)cc(OC)c12 (stereo not given)	-1.5	4.9%	13.3%	/	89.5%	/	/	/	ClpP validation=20.3%
CCn1nc(C)c(NC(=O)/C=C/c2ccc(OC)c(COc3ccc(Cl)cc3Br)c2)c1C	1.4	-2.7%	-6.0%	12.9%	-3.4%	/	/	/
CC1CC=CC2C1C(=O)N(Cc1ccccc1)C2c1ccc(-c2ccc(N(C)C)cc2)cc1F (stereo not given)	5.7	/	/	-24.7%	/	/	/	/
COc1ccccc1/C=C1/C(=O)ON=C1C	-6.5	14.3%	?	-2.5%	-0.7%	100µM*	126µM*	-13.6%
Fc1ccccc1COc1ccc(Br)cc1CNCc1cccnc1	-4.7	-5.7%	?	?	/	?	?	-9.5%
CCn1c(=O)c2ccccc2n(Cc2ccc([N+](=O)[O-])cc2)c1=O	-3.0	2.9%	?	21.8%	-1.4%	?	?	22.1%
N#Cc1ccc(/C=C2/C=Cc3ccccc32)cc1	/	/	/	/	-1.6%	/	/	/
O=[N+]([O-])c1cccc(-c2cn3nc(-c4ccccc4)c(-c4ccccc4)nc3n2)c1	?	-2.3%	39.8µM*	/	-1.9%	179µM*	48.9%	8.9%
CCCCC1(C)OC(=O)C(=Cc2ccc(-c3ccc(Cl)c(C(=O)O)c3)o2)C(=O)O1 (stereo not given)	19.6	8.3%	39.8µM*	/	/	22.5µM*	44.8µM*	48.5µM*
O=S(=O)(O)CC(S)CS (stereo not given)	-0.5	/	11.5%	-6.7%	/	/	/	/
SMILES	Menin MLL FP FL	p53 reactivation	CXXC DNA block	Menin-MLL TR inh	ClpP mod	MLL CXXC Fl	MLL CXXC TxRed	MLL CXXC TRF	others
CCOC(=O)c1cc2occc2n1CC(=O)N1CCCc2ccccc21	7.9	1.1%	1.8%	5.7%	96.1%	/	/	/	ClpP validation=0.0%
NC(=O)c1cccc(-c2ccnc3c2CC(C(=O)NCCc2ccccc2)O3)c1 (stereo not given)	/	/	/	/	-6.6%	/	/	/
COc1ccc(-c2nn(-c3ccccc3)cc2/C=C/C(=O)OCC(=O)Nc2ccc(C#N)cc2)cc1	5.9	-3.4%	?	?	28.2µM*	67.7%	?	5.3%
Cc1nc(-c2ccc(Cl)cc2)sc1C1(C)CC(c2c(Cl)cccc2Cl)=NO1 (stereo not given)	1.6	4.3%	0.5%	/	10µM*	/	/	/	ClpP validation=27.3µM*
CCc1ccc2[nH]c(C(=O)Nc3ccc(C)c(F)c3)cc2c1	11.4	29.4%	-6.1%	2.0%	22.5%	/	/	/	ClpP validation=5.8%
O=C(O)c1ccc2c(c1)C(=O)/C(=C\c1ccco1)C2=O	4.2	-5.9%	31.6µM*	?	2.2%	22.5µM*	17.8%	48.5µM*
CCC(=O)OCC(=O)[C@@]1(OC(=O)CC)[C@@H](C)C[C@@H]2[C@H]3CCC4=CC(=O)C=C[C@]4(C)[C@@]3(F)[C@@H](O)C[C@@]21C	4.7	/	/	-29.9%	/	/	/	/
Cc1ccccc1S(=O)(=O)NC1OC(=O)C(Cl)=C1Cl (stereo not given)	1.9	?	?	0.4%	1.0%	44.8µM*	159µM*	?
O=C(CC(C(=O)N1CCc2ccccc21)n1ccnc1)N1CCc2ccccc2C1 (stereo not given)	4.3	3.3%	31.6µM*	-22.8%	-3.6%	?	10.5%	2.1%
O=C(CN1CCN(Cc2ccccc2)CC1)NCCc1ccccc1	-0.7	2.1%	-5.7%	-23.0%	6.31µM*	/	/	/	ClpP validation=0.6%
Cc1cc(N)c2cc(NC(=O)Nc3ccc4nc(C)cc(N)c4c3)ccc2n1	-29.9	/	/	15.8µM*	/	8.95µM*	?	9.68µM*
O=C(Nc1ccc(-c2nc3cc(Cl)ccc3c(=O)o2)cc1)c1ccco1	-3.3	-2.9%	10.8%	33.6%	-0.2%	/	/	/
COc1ccc2nc(N3C(=O)CC(Cc4ccc(C)cc4)C3=O)sc2c1 (stereo not given)	1.1	-4.0%	7.2%	7.1%	-1.4%	/	/	/
O=c1nc2c(O)cccn2c2c1c(=O)[nH]c1ccccc12	?	-5.5%	31.6µM*	-0.2%	-4.8%	4µM*	?	?
